# Only some compounds are listed: those with a hit (about 19% of all), similar ones and a draw of the others.
# HT1080-NT tox = kills 2HG-producing HT-1080-NT fibrosarcoma cells; HT-1080-NT fibrosarcoma viability, CellTiter-Glo ATP luminescence, 48 h; Potency, µM (series often up to 46.1 µM), inactives show at the top dose activity, negative = less viability, usual class: cytotoxic; 360,000 compounds, 1.6% hits;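 also: NT is the 2HG producing partner of a matched IDH1 knockdown line; potency is read from the fitted curve at half-maximal effect; 0% = DMSO-treated cells and -100% = media-only wells without cells; nearly all actives have a fitted effect of over 55% in size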
#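 Viability of the 2HG-overproducing fibrosarcoma line after 48 hours of compound exposure at 37 degrees C was determined by luminescence with CellTiter-Glo, and concentration-effect curves were then fitted and categorized.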
# TDP1 cell noCPT = qHTS for Inhibitors of human tyrosyl-DNA phosphodiesterase 1 (TDP1): qHTS in cells in absence of CPT. AID 686978, 2013. Potency, µM (series often up to 46.2 µM), inactives show at the highest dose activity change, negative = growth inhibition, usual class: inhibitors. 420,000 compounds, 15% hits. DT40 Tdp1-/- hTDP1 cells, no CPT, ATP luminescence, 48 h; also: potency is read from the fitted curve at half-maximal effect; nearly all actives have a fitted effect of over 55% in size
#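 Chicken DT40 Tdp1-/- cells complemented with human TDP1, screened without camptothecin (DMSO vehicle only), 400 cells/well. Compounds pin-transferred, cells incubated at 37 °C for at least 48 hr. Growth read as ATP-dependent luminescence (CellTiter-Glo, 30 min at RT).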
# TDP1 cell CPT = growth inhibition of DT40 Tdp1-/-;hTDP1 cells with camptothecin (screen for TDP1 inhibitors); Potency, µM (titrated, usually from 46.2 µM), for the others: top-dose activity change, negative = growth inhibition, hits mostly inhibitors; chicken DT40 Tdp1-/-;hTDP1 cells + 20 nM CPT, ATP luminescence, 48 h; 420,000 compounds, 12% hits; also: potency is read from the fitted curve at half-maximal effect; nearly all actives have a fitted effect of over 55% in size
#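 Chicken DT40 Tdp1-/- cells complemented with human TDP1, 400 cells/well, exposed to compounds plus 20 nM camptothecin for at least 48 h at 37 C; viability read as ATP content by CellTiter-Glo luminescence.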
# HT1080 IDH1KD tx = kills HT-1080 cells with IDH1 knockdown. HT-1080 IDH1 knockdown viability, ATP luminescence, 48 h. Potency, µM (top dose mostly 46.1 µM), without a hit: at the highest dose activity, negative = toxicity, usual class: cytotoxic. 360,000 compounds, 2% hits. AID 686971;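 also: potency is read from the fitted curve at half-maximal effect; 0% = DMSO wells and -100% = cell-free medium wells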
#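 Knockdown cells (IDH1KD HT-1080) received compounds 2 h after plating at 750 cells/well and were kept 48 h at 37 °C in 5% FBS RPMI. A CellTiter-Glo luminescence read gave % activity for curve fitting.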
# IL-1B inflam inh = inhibitors of inflammasome signaling (IL-1 beta secretion); THP-1 LPS/ATP IL-1B secretion, AlphaLISA, 16 h; hits give low values; activity change, % at 57.5 µM; 360,000 compounds, 4.7% hits; AID 743279; in the data active = activity change below about -50%; inconclusive = mostly about -30% to -49%
#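 Secreted IL-1B measured by AlphaLISA bead assay after 16 h compound exposure of THP-1 cells; compounds (final up to 57.5 uM) added 1 h before LPS (250 ng/mL) and ATP (1.25 mM) stimulation; lower signal means less secretion.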
# * marks the source's active call; other numbers are inactive results; ? = inconclusive; · = not tested or not shown; [ ] = another dose, or the depositor's remark. Unless noted, calls follow the shape of the dose curve; as a rule, active = well fitted curve in the direction sought with a large enough effect; inconclusive = small, poorly fitted or top-dose-only effect, or another doubt; inactive = no such curve, though single readings can be large; an effect the other way counts as inactive or inconclusive. Unless noted, % is scaled to controls: 0 for no effect and ±100 for the full control effect.
SMILES,HT1080-NT tox,TDP1 cell noCPT,TDP1 cell CPT,HT1080 IDH1KD tx,IL-1B inflam inh
CCOC(=O)N1CCN(C(=S)NC(=O)c2cncc(Br)c2)CC1,-0.9%,?,?,0.0%,41.7
Nc1ncc([N+](=O)[O-])cc1S(=O)(=O)c1ccccc1,-2.2%,?,-28.0%,-2.0%,0.0
CN(c1ccccc1)S(=O)(=O)c1ccc2c(c1)oc(=O)n2C,-4.5%,3.0%,-5.6%,-17.0%,25.9
CCCNC(=O)CSc1cn(CC(=O)N2CCCCCC2)c2ccccc12,·,-21.5%,-18.5%,·,·
CC(C)c1nc2sc3ccccc3c(=O)c2c(=O)n1Cc1ccccc1,0.8%,14.6µM*,16.4µM*,-2.0%,61.5
Cc1ccc(C(=O)N2CCN(CCNC(=O)C(=O)NCc3ccc(Cl)cc3)CC2)cc1,28.6%,?,16.4µM*,16.7%,0.0
O=C(NC1CCCCC1)c1ccc(-c2cn[nH]c2)c2ccoc12,-24.1%,16.4µM*,23.1µM*,-17.2%,-9.8
C/C(=N\O)C(C)NC(=O)c1ccccc1 (stereo not drawn),-4.2%,-3.3%,5.6%,0.1%,17.4
C[C@H]1C[C@H]2[C@@H]3CCC4=CC(=O)C=C[C@]4(C)[C@@]3(F)[C@@H](O)C[C@]2(C)[C@@]1(O)C(=O)CO,?,-11.0%,-11.0%,21.9%,-59.4*
C=CCc1cccc(CNc2nc3ccccc3n2CC)c1O,?,?,?,?,-16.1
Clc1ccc(NCc2cccnc2)c(Cl)c1,-1.3%,?,-23.2%,-0.9%,-59.5*
CC(=O)N1c2ccc(S(=O)(=O)NCC3CCC(C(=O)Nc4ccc(C)c(C)c4)CC3)cc2CC1C (stereo not drawn),·,23.1µM*,16.4µM*,·,·
CCCNC(=O)CSc1nnc(-c2ccccc2Br)n1-c1cccc(C(F)(F)F)c1,-10.1%,?,?,-22.6%,7.0
CC(C)COC(=O)NC1c2ccccc2Oc2ccccc21,-18.9%,-24.7%,-6.3%,-14.9%,8.6
COc1cc(NS(=O)(=O)c2ccc(NC(=O)c3ccc(Cl)cc3Cl)cc2)nc(OC)n1,·,-19.5%,?,·,·
Cn1cc([N+](=O)[O-])c(C(=O)N(Cc2ccccc2)Cc2ccccc2)n1,4.5%,25.9µM*,?,-10.1%,10.0
CC1(C(=O)NCc2ccc3c(c2)OCO3)CCN1Cc1csc2ccccc12 (stereo not drawn),-8.4%,?,?,-10.8%,-15.3
CCCCn1c(NCc2ccccc2O)nc2ccccc21,-5.6%,?,?,-1.0%,?
COc1ccccc1-c1cc(NC(C)=O)c2ncc(-c3cccc(C(C)=O)c3)n2c1,?,14.6µM*,23.1µM*,?,-23.7
Cn1c(C(=O)NCCc2ccccc2)cc2cc(S(=O)(=O)N3CCCCC3)ccc21,·,?,14.6µM*,·,·
CCC(C)n1c(SCc2c(F)cccc2Cl)nc2ccsc2c1=O (stereo not drawn),·,5.8µM*,4.11µM*,·,·
Cc1ccc2nc(-c3ccc(Cl)cc3)c(CC3CCCCC3)n2c1,?,?,?,?,-2.8
O=C1NC(=O)N(Cc2ccccc2F)C1=O,16.8%,-6.6%,1.7%,-1.0%,-7.1
O=C(NCCN1CCOCC1)c1sc2cc(Cl)ccc2c1Cl,?,?,-1.5%,-2.9%,?
COc1ccc(CC(=O)N(C)Cc2ccc(OC(F)F)cc2)cc1S(=O)(=O)N1CCOCC1,-1.7%,?,0.7%,-1.1%,8.4
SMILES,HT1080-NT tox,TDP1 cell noCPT,TDP1 cell CPT,HT1080 IDH1KD tx,IL-1B inflam inh
C=CCCC(=O)N1CCCC(Cc2cccc(Cl)c2)(C(=O)OCC)C1 (stereo not drawn),-14.5%,?,?,-24.9%,-55.6*
CCOC(=O)COc1c(OC)cc(Cl)cc1C1NC(=O)NC(C)=C1C(C)=O (stereo not drawn),18.6%,-2.6%,-18.4%,-4.1%,-6.2
COc1cc(C2Nc3cccc4cccc(c34)N2)ccc1OC(C)=O,-5.2%,16.4µM*,16.4µM*,12.1%,0.0
Cc1ccc(NC(=O)CS(=O)CC(=O)Nc2ccccc2-c2ccc(C)o2)cc1 (stereo not drawn),-21.6%,-25.9%,?,?,-9.5
Cc1ccc(C)n1-c1ccc(-c2ccn[nH]2)cc1,-18.8%,?,?,-13.5%,-70.5*
CCn1nc(C)cc1C(=O)N1CCCC(Nc2ccc(F)c(F)c2)C1 (stereo not drawn),4.0%,-1.9%,-5.8%,1.3%,7.1
